# Measurements as given in paper PMC11062922 (Nature Chemical Biology, 2023).
# Like-named read-outs stand apart in the source and are kept apart here.
# Key:
# Parameters in all cases: species or system human, MV4-11 + K-562 + COLO205 + SK-N-BE2 + OVCAR-8
# [1] = test system: CSNK1A1; conditions: read-out: apparent Kd; compound concentrations: 100 nM and 1000 nM (sheet 'Samples'), CATDS: 7.9796856628157303E-2; n = 1
# [2] = test system: CSNK1D; conditions: read-out: apparent Kd, compound concentrations: 100 nM and 1000 nM (sheet 'Samples'), n = 1
# [3] = test system: CSNK1E; conditions: read-out: apparent Kd, compound concentrations: 100 nM and 1000 nM (sheet 'Samples'), n = 1
# [4] = test system: DDR1; conditions: read-out: apparent Kd, compound concentrations: 100 nM and 1000 nM (sheet 'Samples'), n = 1
# [5] = test system: GAK; conditions: read-out: apparent Kd; compound concentrations: 100 nM and 1000 nM (sheet 'Samples'), CATDS: 4.3389501889838297E-2; n = 1
# [6] = test system: MAPK10; conditions: read-out: apparent Kd, compound concentrations: 100 nM and 1000 nM (sheet 'Samples'), n = 1
# [7] = test system: MAPK11; conditions: read-out: apparent Kd; compound concentrations: 100 nM and 1000 nM (sheet 'Samples'), CATDS: 4.3828309846065103E-2; n = 1
# [8] = test system: MAPK14; conditions: read-out: apparent Kd, compound concentrations: 100 nM and 1000 nM (sheet 'Samples'), n = 1
# [9] = test system: MAPK8; conditions: read-out: apparent Kd, compound concentrations: 100 nM and 1000 nM (sheet 'Samples'), n = 1
# [10] = test system: MAPK9; conditions: read-out: apparent Kd, compound concentrations: 100 nM and 1000 nM (sheet 'Samples'), n = 1
# [11] = test system: MAPKAPK2; conditions: read-out: apparent Kd, compound concentrations: 100 nM and 1000 nM (sheet 'Samples'), n = 1
# [12] = test system: NLK; conditions: read-out: apparent Kd, compound concentrations: 100 nM and 1000 nM (sheet 'Samples'), n = 1
# [13] = test system: PIK3CD; conditions: read-out: apparent Kd; compound concentrations: 100 nM and 1000 nM (sheet 'Samples'), CATDS: 8.1619991171871006E-2; n = 1
# [14] = test system: PIP4K2C; conditions: read-out: apparent Kd; compound concentrations: 100 nM and 1000 nM (sheet 'Samples'), CATDS: 4.0260686940240001E-2; n = 1
# [15] = test system: RIPK2; conditions: read-out: apparent Kd, compound concentrations: 100 nM and 1000 nM (sheet 'Samples'), n = 1
# [16] = test system: COX5A; conditions: read-out: apparent Kd; compound concentrations: 100 nM and 1000 nM (sheet 'Samples'), CATDS: 5.4646770087593201E-2; n = 1
# [17] = test system: DDR2; conditions: read-out: apparent Kd; compound concentrations: 100 nM and 1000 nM (sheet 'Samples'), CATDS: 5.1047862039129102E-2; n = 1
# [18] = test system: DYRK1A; conditions: read-out: apparent Kd; compound concentrations: 100 nM and 1000 nM (sheet 'Samples'), CATDS: 4.6782776774364397E-2; n = 1
# [19] = test system: ILK; conditions: read-out: apparent Kd; compound concentrations: 100 nM and 1000 nM (sheet 'Samples'), CATDS: 4.86206826406465E-2; n = 1
# [20] = test system: JAK2; conditions: read-out: apparent Kd; compound concentrations: 100 nM and 1000 nM (sheet 'Samples'), CATDS: 0.29618992494589602; n = 1
smiles,measurement,setting,value
CN1CCC(n2cnc(-c3ccc(F)cc3)c2-c2ccnc(NCCO)n2)CC1 [SB-226879],potency estimated from few doses,[1],91.2 nM
same,potency estimated from few doses,[2]; CATDS: 0.29962108595450698,6.97 nM
same,potency estimated from few doses,[3]; CATDS: 0.149531361707545,21.2 nM
same,potency estimated from few doses,[4]; CATDS: 4.0127184299889498E-2,2140 nM
same,potency estimated from few doses,[5],1240 nM
same,potency estimated from few doses,[6]; CATDS: 7.1886071403025706E-2,126 nM
same,potency estimated from few doses,[7],1170 nM
same,potency estimated from few doses,[8]; CATDS: 0.120722189423433,32.5 nM
same,potency estimated from few doses,[9]; CATDS: 4.3769759721199501E-2,1180 nM
same,potency estimated from few doses,[10]; CATDS: 6.64061265651648E-2,166 nM
same,potency estimated from few doses,[11]; CATDS: 0.113562081493031,37.1 nM
same,potency estimated from few doses,[12]; CATDS: 0.178729596227966,15.4 nM
same,potency estimated from few doses,[13],85.3 nM
same,potency estimated from few doses,[14],2090 nM
same,potency estimated from few doses,[15]; CATDS: 4.98304008841833E-2,572 nM
Cc1nccc(-c2c(-c3ccc(F)cc3)ncn2CCCN2CCOCC2)n1.Cl [SB-282975-A],potency estimated from few doses,[2]; CATDS: 0.65749239951041605,74.7 nM
same,potency estimated from few doses,[3]; CATDS: 0.24800542383641,505 nM
same,potency estimated from few doses,[8]; CATDS: 0.18964189775036899,1100 nM
same,potency estimated from few doses,[11]; CATDS: 0.19328139808162401,1030 nM
Clc1ccc(-c2nn3ncccc3c2-c2ccnc(Nc3ccc4c(c3)OCCO4)n2)cc1 [GW829116X],potency estimated from few doses,[16],1390 nM
same,potency estimated from few doses,[2]; CATDS: 7.5632586412137201E-2,637 nM
same,potency estimated from few doses,[3]; CATDS: 5.2875216757628997E-2,1530 nM
same,potency estimated from few doses,[4]; CATDS: 8.5854125332601505E-2,495 nM
same,potency estimated from few doses,[17],1710 nM
same,potency estimated from few doses,[18],2320 nM
same,potency estimated from few doses,[19],2010 nM
same,potency estimated from few doses,[20],72.6 nM
same,potency estimated from few doses,[6]; CATDS: 6.7537775874855099E-2,815 nM
same,potency estimated from few doses,[8]; CATDS: 7.0110586320851001E-2,749 nM
same,potency estimated from few doses,[9]; CATDS: 5.7180888411163297E-2,1230 nM
same,potency estimated from few doses,[10]; CATDS: 0.15745137005687401,177 nM
same,potency estimated from few doses,[11]; CATDS: 6.45632126081358E-2,904 nM
same,potency estimated from few doses,[12]; CATDS: 6.2213467797214997E-2,988 nM
same,potency estimated from few doses,[15]; CATDS: 7.3862527968221903E-2,670 nM
